Assay results as given in PubChem BioAssay (EPA / NIEHS).
“And” between values parts separate entries of the source, which are not always exact repeats. Equal entries are not always repeated. Inconclusive results are not listed. Some structures have more than one record in an assay (separate samples or runs), and their calls can disagree. The source made the active and inactive calls. How the source made its calls, unless noted: active means hit-call score of the fitted dose curve at least 0.9, where 1 is the maximum; inactive means score below 0.9.

Key:
[1] = ATG_TCF_b_cat_CIS: Attagene CIS-FACTORIAL HepG2 Assay for human T-Cell-Factor with beta-catenin (TCF/b-cat) (AID 2282965); details: HepG2 TCF/beta-catenin cis-reporter transcription, actives raise or lower the signal
In short: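 Using capillary electrophoresis as the read-out, labelled reporter cDNA fragments from transiently transfected HepG2 were sized and quantified. Exposure lasted 24 hours; activity in either direction was referenced to DMSO.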

[2] = ATG_TAL_CIS: Attagene CIS-FACTORIAL HepG2 Assay for human TAL Basal Promoter (AID 2282966); details: HepG2 Attagene cis-factorial TAL promoter reporter; actives raise or lower the signal;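 further: background control endpoint measuring basal TAL promoter reporter mRNA not a specific factor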
In short: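 Basal-promoter background-control endpoint from a multiplexed HepG2 reporter panel. Cells were exposed 24 h, then reporter mRNA was read by RT-PCR/CE fluorescence and fitted in both directions relative to DMSO.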

[3] = ATG_TGFb_CIS: Attagene CIS-FACTORIAL HepG2 Assay for human Transforming Growth Factor (TGF) (AID 2282967); details: HepG2 Attagene CIS TGFb reporter, mRNA transcription; actives raise or lower the signal
In short: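 Cells were dosed for 24 hours, after which total RNA was reverse-transcribed and reporter sequences amplified, labeled and sized by capillary electrophoresis. Activity was fitted in both directions against DMSO.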

[4] = ATG_VDRE_CIS: Attagene CIS-FACTORIAL HepG2 Assay for human Vitamin D Receptor Element (VDRE) (AID 2282968); details: HepG2 VDRE cis-reporter transcription, actives raise or lower the signal
In short: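 Steps: transfect HepG2 with multiple reporter transcription units; dose chemicals 24 h; isolate RNA; RT-PCR; label with 6-FAM primer extension; HpaI digest; capillary electrophoresis. Curves fitted both directions against DMSO.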

[5] = biological target: Nuclear receptor subfamily 1 group I member 3 (Homo sapiens) (UniProt Q14994); experiment: ATG_CAR_TRANS: Attagene TRANS-FACTORIAL HepG2 Assay for human Constitutive Androstane Receptor (CAR) (AID 2282969; active means hit-call score of the fitted dose curve at least 0.9, where 1 is the maximum;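 further: activators raise reporter mRNA above DMSO so AC50 marks induction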); details: HepG2 Attagene TRANS-FACTORIAL CAR reporter
In short: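 Steps: transient transfection of HepG2 with multiple GAL4-UAS reporter units; 24 h compound incubation; RNA isolation, RT-PCR, 6-FAM primer extension, HpaI digest; capillary electrophoresis. Gain-of-signal relative to DMSO negative control.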

[6] = biological target: Estrogen receptor (Homo sapiens) (UniProt P03372); experiment: ATG_ERa_TRANS: Attagene TRANS-FACTORIAL HepG2 Assay for human Estrogen Receptor alpha (ERa) (AID 2282970; active means hit-call score of the fitted dose curve at least 0.9, where 1 is the maximum); details: HepG2 Attagene TRANS ERa GAL4 reporter, mRNA
In short: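 Gal4-fusion ERa transactivation, measured as reporter transcript level in transiently transfected HepG2 cells. Exposure 24 h; RT-PCR plus capillary electrophoresis with fluorescence detection.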

[7] = biological target: X-box-binding protein 1 (Homo sapiens) (UniProt P17861); experiment: ATG_Xbp1_CIS: Attagene CIS-FACTORIAL HepG2 Assay for human X-box Binding Protein 1 (XBP1) (AID 2282972); details: HepG2 XBP1 cis-element reporter, Attagene multiplex; actives raise or lower the signal
In short: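 Reporter transcripts were quantified by RT-PCR with fluorescent primer extension and capillary electrophoresis after 24 h chemical exposure. Cells: transiently transfected HepG2 carrying cis-regulated reporter constructs; data fitted bidirectionally relative to DMSO.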

[8] = ATG_M_19_TRANS: Attagene TRANS-FACTORIAL HepG2 Assay for M19 Transcription Factor (Internal Marker) (AID 2282974; active means hit-call score of the fitted dose curve at least 0.9, where 1 is the maximum); details: HepG2 Attagene TRANS-FACTORIAL M19 internal marker reporter
In short: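 Cells: human HepG2, transiently transfected with multiplexed reporter transcription units. Exposure: 24 h. Detection: RT-PCR of reporter mRNA with capillary electrophoresis. Analysis: gain-of-signal vs DMSO.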

[9] = ATG_GAL4_TRANS: Attagene TRANS-FACTORIAL HepG2 Assay for GAL4 (Internal Marker) (AID 2282976; active means hit-call score of the fitted dose curve at least 0.9, where 1 is the maximum); details: HepG2 Attagene TRANS GAL4 internal marker reporter
In short: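 Background-control readout: GAL4-UAS reporter transcript in transiently transfected HepG2 cells after 24 h compound exposure. Measured by RT-PCR, 6-FAM primer extension, HpaI digest and capillary electrophoresis; gain-of-signal fit versus DMSO.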

[10] = biological target: Steroid hormone receptor ERR1 (Homo sapiens) (UniProt P11474); experiment: ATG_ERRa_TRANS: Attagene TRANS-FACTORIAL HepG2 Assay for human Estrogen-Related Receptor alpha (ERRa) (AID 2282971; active means hit-call score of the fitted dose curve at least 0.9, where 1 is the maximum); details: HepG2 Attagene TRANS reporter, ERRa transactivation
In short: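 HepG2 cells transiently transfected with GAL4-UAS reporter units and chimeric NR-Gal4 constructs; after 24 hour compound incubation, reporter mRNA quantified by RT-PCR, fluorescent labelling and capillary electrophoresis, gain of signal versus DMSO.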

Measured: AC50

Chain of Steroid hormone receptor ERR1 (Homo sapiens) (P11474 whole entry, looked up, the tested form may be a part): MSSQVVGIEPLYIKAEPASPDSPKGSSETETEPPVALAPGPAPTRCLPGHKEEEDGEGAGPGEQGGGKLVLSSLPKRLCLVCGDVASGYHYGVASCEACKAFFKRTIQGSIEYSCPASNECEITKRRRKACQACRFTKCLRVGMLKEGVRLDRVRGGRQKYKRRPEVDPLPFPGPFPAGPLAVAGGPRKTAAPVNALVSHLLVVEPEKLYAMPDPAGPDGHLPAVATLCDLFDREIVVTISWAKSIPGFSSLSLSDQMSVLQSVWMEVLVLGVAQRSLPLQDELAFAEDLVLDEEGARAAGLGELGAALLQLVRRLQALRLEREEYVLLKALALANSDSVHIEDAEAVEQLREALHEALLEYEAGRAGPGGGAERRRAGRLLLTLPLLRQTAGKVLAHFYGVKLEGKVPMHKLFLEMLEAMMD
Chain of Estrogen receptor (Homo sapiens) (P03372 whole entry, looked up, the tested form may be a part): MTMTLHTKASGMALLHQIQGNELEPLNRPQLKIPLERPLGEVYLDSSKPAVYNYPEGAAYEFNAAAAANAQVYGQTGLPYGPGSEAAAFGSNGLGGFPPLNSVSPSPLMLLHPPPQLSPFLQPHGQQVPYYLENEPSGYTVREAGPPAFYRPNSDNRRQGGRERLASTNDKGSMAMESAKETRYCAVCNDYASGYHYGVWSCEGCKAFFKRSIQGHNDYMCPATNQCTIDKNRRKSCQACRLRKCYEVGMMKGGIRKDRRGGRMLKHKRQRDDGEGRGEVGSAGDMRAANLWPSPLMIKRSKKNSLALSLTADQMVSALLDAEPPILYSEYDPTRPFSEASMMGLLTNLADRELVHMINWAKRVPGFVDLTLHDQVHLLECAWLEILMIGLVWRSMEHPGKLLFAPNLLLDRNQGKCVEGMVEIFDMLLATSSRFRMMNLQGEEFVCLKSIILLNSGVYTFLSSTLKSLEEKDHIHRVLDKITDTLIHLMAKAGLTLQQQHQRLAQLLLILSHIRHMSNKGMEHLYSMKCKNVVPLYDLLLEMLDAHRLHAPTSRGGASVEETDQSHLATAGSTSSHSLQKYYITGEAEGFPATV
Chain of Nuclear receptor subfamily 1 group I member 3 (Homo sapiens) (Q14994 whole entry, looked up, the tested form may be a part): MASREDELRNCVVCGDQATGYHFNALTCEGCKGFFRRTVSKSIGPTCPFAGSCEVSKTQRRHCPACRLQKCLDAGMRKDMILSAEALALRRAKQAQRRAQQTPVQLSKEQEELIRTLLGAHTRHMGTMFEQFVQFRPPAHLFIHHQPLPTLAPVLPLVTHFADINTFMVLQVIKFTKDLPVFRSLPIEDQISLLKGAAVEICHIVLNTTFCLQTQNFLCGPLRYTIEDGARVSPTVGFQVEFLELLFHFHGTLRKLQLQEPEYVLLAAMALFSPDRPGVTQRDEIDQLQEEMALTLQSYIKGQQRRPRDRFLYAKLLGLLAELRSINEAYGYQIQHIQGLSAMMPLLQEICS
Chain of X-box-binding protein 1 (Homo sapiens) (P17861 whole entry, looked up): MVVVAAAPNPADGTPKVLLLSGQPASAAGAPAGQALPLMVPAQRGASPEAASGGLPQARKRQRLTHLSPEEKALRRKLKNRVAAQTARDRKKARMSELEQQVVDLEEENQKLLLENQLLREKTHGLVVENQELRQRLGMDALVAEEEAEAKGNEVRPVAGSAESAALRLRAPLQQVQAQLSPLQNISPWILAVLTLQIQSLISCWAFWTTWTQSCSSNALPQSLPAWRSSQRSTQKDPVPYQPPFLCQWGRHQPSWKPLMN

CCOC(=O)CC(O)(CC(=O)OCC)C(=O)OCC
inactive: [1] | [2] | [3] | [4] | [5] | [6] | [7] | [8] | [9]

Cc1cc(CCN2CCN(c3nsc4ccccc34)CC2)cc2c1NC(=O)CC2(C)C
inactive: [1] | [2] | [3] | [5] | [6] | [10]
active: [4] 4.92 µM | [7] 11 µM

OC1CCCCC1
inactive: [1] | [2] | [3] | [4] | [6] | [7] | [9]

O=[N+]([O-])c1ccc(O)cc1
inactive: [2] | [3] | [4] | [6] | [7] | [9]

CCC(C)(C)C1CCC(O)CC1 (stereo not drawn)
inactive: [2] | [3] | [4] | [5] | [7] | [8] | [9]

C#C[C@]1(O)CC[C@H]2[C@@H]3CCC4=CC(=O)CC[C@@H]4[C@H]3CC[C@@]21C
inactive: [2] | [3] | [5] | [7] | [8]

COC(=O)CCCCC(=O)OC
inactive: [2] | [3] | [4] | [6] | [7] | [9]

CC#C[C@]1(O)CC[C@H]2[C@@H]3CCC4=CC(=O)CCC4=C3[C@@H](c3ccc(N(C)C)cc3)C[C@@]21C
active: [2] 14.7 µM | [3] 8.06 µM and 26.5 µM | [7] 35.7 µM [middle of 4 runs]
inactive: [2] | [3] | [6] | [8]

NC(=O)N(O)[C@@H]1C=C[C@H](Oc2cccc(Oc3ccc(F)cc3)c2)C1
inactive: [2] | [3] | [7] | [8]
active: [4] 26 µM | [6] 11.2 µM

CCCOc1sc(C(=O)N2CCC(c3cc(CN)ccc3F)CC2)c(C)c1Br
inactive: [2] | [3] | [4] | [6] | [7] | [8]

c1ccc2c(c1)ccc1ccccc12
inactive: [2] | [3] | [4] | [5] | [6] | [10] | [7]

Oc1cccc(O)c1
inactive: [2] | [3] | [4] | [6] | [7] | [8] | [9]

CN(C)C=O
inactive: [1] | [2] | [3] | [6] | [7] | [8] | [9]

FC(F)(I)C(F)(F)C(F)(F)C(F)(F)C(F)(F)C(F)(F)I
inactive: [2] | [3] | [4] | [7] | [8]
active: [5] 45.5 µM | [6] 0.00593 µM

OC1CCC(C2CCCCC2)CC1 (stereo not drawn)
inactive: [2] | [3] | [4] | [10] | [7] | [8] | [9]

CN1CCC[C@H]1c1cccnc1
inactive: [2] | [3] | [4] | [5] | [7]
active: [6] 61.2 µM

CC(=O)NC1(c2cccc(F)c2)CCN(CC[C@@]2(c3ccc(Cl)c(Cl)c3)CN(c3ccccc3)C(=O)CO2)CC1
inactive: [2] | [3] | [8] | [9]
active: [4] 39.8 µM | [7] 25.7 µM

CCCCCCCCC(=O)O
inactive: [1] | [2] | [3] | [6] | [7] | [8]

CCCCCCCCCCCCN1CCCC1=O
inactive: [2] | [3] | [4] | [6] | [10] | [7] | [8]

COCC(C)OCC(C)O (stereo not drawn)
inactive: [2] | [3] | [4] | [10] | [7] | [8]

CC(C)(C)c1ccc(O)c(C(C)(C)C)c1
active: [5] 4.79 µM
inactive: [2] | [3] | [4] | [6] | [7]

CCCCC(CC)COC(=O)CCCCC(=O)OCC(CC)CCCC (stereo not drawn)
inactive: [2] | [3] | [4] | [6] | [7] | [8]

CCCCC(CC)COC(=O)CCCCC(=O)OCc1ccccc1 (stereo not drawn)
inactive: [2] | [3] | [4] | [6] | [7]

CC(O)C(=O)O (stereo not drawn)
inactive: [2] | [3] | [4] | [5] | [6] | [7] | [8] | [9]

COCC(C)O (stereo not drawn)
inactive: [2] | [3] | [4] | [6] | [10] | [7] | [8]

OCCC(F)(F)C(F)(F)C(F)(F)C(F)(F)C(F)(F)C(F)(F)F
active: [3] 157 µM | [7] 134 µM
inactive: [2] | [3] | [5] | [6] | [7] | [9]

ClC1=C(Cl)C(Cl)(Cl)C(Cl)=C1Cl
inactive: [2] | [3] | [8]
active: [2] 15 µM | [4] 14.7 µM and 7.29 µM | [6] 15.1 µM and 11.1 µM | [7] 13.4 µM and 7.05 µM

O=C(OCCOCCOC(=O)c1ccccc1)c1ccccc1
inactive: [2] | [3] | [4] | [7] | [8]

O=C(O)c1ccccc1C(c1ccc(O)cc1)c1ccc(O)cc1
inactive: [2] | [3] | [10] | [7] | [8] | [9]

COc1ccc([N+](=O)[O-])cc1N
inactive: [2] | [3] | [4] | [6] | [7] | [8] | [9]

CC(C)CCCCCCOC(=O)CCCCC(=O)OCCCCCCC(C)C
inactive: [2] | [3] | [4] | [7] | [8] | [9]

O=C1OC2(c3ccccc31)c1cc(Br)c(O)c(Br)c1Oc1c2cc(Br)c(O)c1Br
active: [4] 56.4 µM | [7] 66.7 µM
inactive: [2] | [3] | [4] | [5] | [6] | [7] | [8] | [9]

OCCC(F)(F)C(F)(F)C(F)(F)C(F)(F)C(F)(F)C(F)(F)C(F)(F)C(F)(F)F
inactive: [2] | [3] | [5] | [6] | [8]
active: [4] 25.8 µM and 150 µM | [6] 7.75 µM | [7] 48.2 µM and 112 µM

Oc1cc2ccccc2c2ccccc12
inactive: [2] | [3] | [4] | [6] | [7] | [8] | [9]

CCCCCCCCOC(=O)CCCCCCCCC(=O)OCCCCCCCC
inactive: [2] | [3] | [4] | [5] | [6] | [10] | [7] | [8] | [9]

CC[C@H](c1ccc(O)cc1)[C@@H](CC)c1ccc(O)cc1
active: [4] 3.47 µM and 2.97 µM
inactive: [2] | [3] | [4] | [5] | [7] | [8] | [9]

O=c1c(-c2ccc(O)cc2)coc2cc(O)ccc12
inactive: [2] | [3] | [5] | [7] | [9]

CCN(CC)CCNc1ccc(CNC=O)c2sc3ccc(OC)cc3c(=O)c12
active: [4] 0.689 µM | [6] 1.05 µM | [7] 0.766 µM | [9] 3.36 µM
inactive: [2] | [3] | [10]

CCCCCCCCCCCCCC[N+](C)(C)C
inactive: [2] | [3] | [4] | [6] | [10] | [7] | [8] | [9]
active: [10] 25.7 µM | [7] 6.33 µM
